The list is not random: actives were taken first. Their share in the collection is about 5.4%.
p53 reactivation: re-activators of mutant p53; H1299 p53-A138V BP100-luciferase reporter, luminescence, 24 h; Potency, µM (titrated, usually from 92.2 µM), for the others: at the top dose activity change, positive = activation, hits mostly activators; actives 0.063% (n = 320,000); note: potency is the fitted concentration of half-maximal effect; % of control where 0% means no effect; nearly all actives have a fitted effect of over 45% in size
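H1299 (p53-null), stable ts p53-A138V + BP100-Luc; 1000 cells/well, Opti-MEM/10% FBS; cpd 4 pt, 1:5; 24 h, 37 deg C, 5% CO2; detection reagent 10 min RT; luminescence.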
RORgamma inh: ROR gamma (mouse) transcription inhibition; AID 2551; actives 5.4% (n = 310,000); Potency, µM (series often up to 53.6 µM), for the others: at the highest dose activity change, negative = inhibition, hits mostly inhibitors; P51450; Drosophila S2 Gal4-RORgamma UAS-luciferase reporter, 20 h; note: potency is the fitted concentration of half-maximal effect; % is set by controls: 0 for no effect and ±100 for the full control effect; nearly all actives have a fitted effect of over 60% in size
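Compounds are pin-transferred onto Drosophila Schneider cells expressing a copper-inducible Gal4–ROR gamma transactivation domain fusion. After 1 hr, copper sulfate is added to 700 uM final; luciferase is read 20 hr later.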
Six1-Eya2 blk: inhibitors of human Six1/Eya2 interaction; Q15475+O00167; AlphaScreen GST-Six1/His-Eya2 binding, biochemical; stronger effect = lower value; activity change, % (concentration not given with the values); actives 0.56% (n = 360,000); in the data active = activity change below about -65%; inconclusive = mostly about -30% to -63%; note: % is set by controls: 0 for no effect and ±100 for the full control effect
Target sequence (O00167 whole entry, looked up): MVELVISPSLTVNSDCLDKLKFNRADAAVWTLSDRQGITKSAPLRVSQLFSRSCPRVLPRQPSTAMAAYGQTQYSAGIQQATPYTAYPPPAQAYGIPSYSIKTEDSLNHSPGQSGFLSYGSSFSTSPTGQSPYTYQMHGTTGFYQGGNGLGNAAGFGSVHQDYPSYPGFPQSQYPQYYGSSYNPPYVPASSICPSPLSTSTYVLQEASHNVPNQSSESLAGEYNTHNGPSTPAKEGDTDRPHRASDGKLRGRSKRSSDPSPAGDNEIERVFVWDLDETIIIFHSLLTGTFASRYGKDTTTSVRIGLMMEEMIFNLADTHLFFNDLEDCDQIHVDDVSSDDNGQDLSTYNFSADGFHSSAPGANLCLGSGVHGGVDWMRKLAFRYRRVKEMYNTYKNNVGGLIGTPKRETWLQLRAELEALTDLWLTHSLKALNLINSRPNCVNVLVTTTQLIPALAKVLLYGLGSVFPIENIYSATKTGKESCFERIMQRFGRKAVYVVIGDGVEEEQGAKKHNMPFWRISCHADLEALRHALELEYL
Target sequence (Q15475 whole entry, looked up): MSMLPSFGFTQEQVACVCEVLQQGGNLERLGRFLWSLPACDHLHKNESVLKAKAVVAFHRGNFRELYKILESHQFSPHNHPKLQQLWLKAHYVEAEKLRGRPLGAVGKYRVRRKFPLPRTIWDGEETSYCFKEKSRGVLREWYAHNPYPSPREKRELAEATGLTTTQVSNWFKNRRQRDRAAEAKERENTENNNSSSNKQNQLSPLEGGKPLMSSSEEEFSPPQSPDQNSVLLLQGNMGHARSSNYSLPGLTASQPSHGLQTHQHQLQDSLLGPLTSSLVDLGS
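Compounds are tested against tagged Six1 and Eya2 proteins bridged by glutathione donor and nickel acceptor beads; after a one-hour incubation at 37 °C without light, AlphaScreen emission is recorded.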
VP16 counter: counter-screen for ROR gamma inhibitors: Gal4-VP16 reporter; Drosophila S2 Gal4-VP16 UAS-luciferase, luminescence, 20 h; Potency, µM (series often up to 53.6 µM), inactives show at the top dose activity, negative = inhibition, most hits filed as inhibitors; actives 3.5% (n = 310,000); AID 2546;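 note: Gal4-VP16 expression switched on by copper sulfate through the metallothionein promoter; potency is the fitted concentration of half-maximal effect; % is set by controls: 0 for no effect and ±100 for the full control effect; nearly all actives have a fitted effect of over 50% in size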
CtBP-E1A blk: CtBP/E1A binding inhibition; AlphaScreen GST-E1A/His-CtBP binding, 1536-well; stronger effect = lower value; activity change, % (concentration not given with the values); actives 0.49% (n = 340,000); in the data active = activity change below about -65%; inconclusive = mostly about -30% to -63%; note: % is set by controls: 0 for no effect and ±100 for the full control effect
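Steps: dispense buffer (Tris pH 8.0, NaCl 300 mM, TCEP 1 mM, BSA, Tween 20); add 5X protein mix (GST-E1A, His-CtBP, 125 nM each); pin 23 nL compound; 2 h at 37 °C, dark; add 5X beads (50 ug/mL); 1 h; read.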
The depositor's hits bear a star; ? = inconclusive; / = not tested or not shown; [ ] = dose if it differs, or a comment. Unless noted, calls come from the whole dose curve; as a rule, active = well fitted curve in the direction sought with a large enough effect; inconclusive = small, poorly fitted or top-dose-only effect, or another doubt; inactive = no such curve, though single readings can be large; an effect the other way counts as inactive or inconclusive.

SMILES | p53 reactivation | RORgamma inh | Six1-Eya2 blk | VP16 counter | CtBP-E1A blk
COC(=O)[C@H](COC(C)(C)C)NC(=O)O[C@@H]1C(=O)c2cc(Br)ccc2O[C@H]1c1ccc2c(c1)OCO2 | / | 12% | / | 0% | /
Cc1ccc(NC(=O)C2(C)CCN2C(=O)CC(c2ccccc2)c2ccccc2)cc1 (configuration not stated) | / | / | 0 | / | -1
CCc1ccccc1NC(=S)N1N=CCC1c1ccccc1 (configuration not stated) | 25% | 3.2µM* | 1 | 7.9µM* | 9
C#CC(=O)N(c1ccc(OC)cc1OC)C(C(=O)NC1CCCC1)c1cccs1 (configuration not stated) | -11% | 6.3µM* | -12 | 7.9µM* | /
O=C(NC(=S)N1CCOCC1)c1cc2ccccc2o1 | 10% | 1µM* | 4 | 3.2µM* | 2
CCN(C(=O)CSc1cc(-c2ccccc2)c2ccc(OC)cc2n1)C1CCS(=O)(=O)C1 (configuration not stated) | -31% | 29% | -20 | -24% | -12
O=C(NC1CCN(C(=O)N2c3ccccc3Sc3ccccc32)CC1)c1ccccc1F | 4% | ? | -15 | 3.5µM* | -9
CCn1c(Cc2ccc(OC)cc2)nnc1SCc1nc2ccccc2c(=O)[nH]1 | 0% | ? | -9 | -8% | -5
Cc1c(CCOC(=O)CC23CC4CC(CC(C4)C2)C3)sc[n+]1CC(=O)c1ccccc1 | -12% | ? | -7 | 4.5µM* | -1
CCOC(=O)C1CCN(C(=O)COC(=O)COc2ccc(Cl)cc2)CC1 | 19% | -10% | 2 | -9% | 6
Cc1ccccc1N(C)C(=O)C1CCCN(c2ncnc3c2nc2n3CCCCC2)C1 (configuration not stated) | -2% | 13% | -6 | -6% | -7
CCCCN(C)c1c(C)nc2ccc(C(=O)NCc3cccs3)cn12 | / | / | -3 | / | -7
CCCCCCCCCCCCN1[C@@H](CC(=O)OC)c2cc(F)ccc2S1(=O)=O | / | / | 17 | / | 13
COc1ccc(NC(=O)COC(=O)CNC(=O)c2cccs2)cc1Cl | 11% | / | -1 | / | 0
COCCN1C[C@@H](CO)O[C@@H](n2cnc3c(NCC(C)C)ncnc32)C1 | / | / | 0 | / | 1
N[C@H](CSSC[C@@H](N)C(=O)O)C(=O)O | / | -28% | / | 6% | /
CC(C)(C)C(=O)Nc1cccc(-c2nc3ccccc3c(=O)o2)c1 | -1% | 14µM* | -2 | ? | 8
CNC(=O)C(N)CSC(C)C1=C(C)c2cc3[n-]c(cc4nc(cc5[n-]c(cc1n2)c(C)c5CCC(=O)O)C(CCC(=O)O)=C4C)c(C)c3C(C)SCC(N)C(=O)NC.[Fe+2] (configuration not stated) | / | 11% | / | 3% | /
COC(=O)[C@@]1(Cc2ccc(F)cc2)[C@H]2c3cc(C(=O)N(C)C)n(Cc4cc(F)c(F)c(F)c4)c3C[C@H]2CN1C(=O)c1ccccc1 | / | -2% | / | -5% | /
COc1ccccc1/C=C1\SC(=S)N(CCC(=O)Nc2nnc(C)s2)C1=O | 0% | -13% | 2 | -20% | -22
COc1cccc(/C=N/NC(=O)CNC(=O)/C=C\c2ccccc2)c1O | 17% | 2.5µM* | 4 | 3.2µM* | /
O=C(Nc1nnc(CSCc2ccccc2F)s1)c1cccc([N+](=O)[O-])c1 | 13% | 4.5µM* | -3 | 5µM* | -11
Cc1cc(/C=C/c2ccc3cc(N(C)C)ccc3[n+]2C)c(C)n1-c1ccccc1 | / | 4.5µM* | / | -79% | /
Cc1ccnc(NS(=O)(=O)c2ccc(NC(=O)c3ccc(S(=O)(=O)N4CCCC4)cc3)cc2)n1 | -2% | 18% | 0 | 0% | 0
CCOC(=O)CC1Sc2ccccc2NC1=S (configuration not stated) | 0% | 3.5µM* | -3 | ? | 4
SMILES | p53 reactivation | RORgamma inh | Six1-Eya2 blk | VP16 counter | CtBP-E1A blk
O=C(O)c1cccc2c1C(=O)c1ccccc1C2=O | -1% | -12% | 1 | -6% | -2
COc1ccc(O[C@H]2C=C[C@@H](c3ccccc3)O[C@@H]2CO/N=C(\C)CCC(=O)OC[C@H]2O[C@H](c3ccccc3)C=C[C@@H]2Oc2ccc(OC)cc2)cc1 | -3% | 6% | / | -3% | /
CCc1ccc(C(=O)Nc2cccc(-c3nn[nH]n3)c2)s1 | 20% | -18% | -10 | -27% | -4
COC(=O)[C@@H]1C[C@@]2(O)[C@H](O)[C@H](O)[C@H](O)C[C@H]2N1CC(c1ccccc1)c1ccccc1 | -7% | -9% | 0 | -3% | -2
CC1(C(=O)Nc2nccs2)Cc2ccccc2C(=O)O1 (configuration not stated) | -11% | -25% | -1 | 8% | 6
O=C(Nc1c(Cl)ccc2nsnc12)c1ccco1 | -3% | 1% | -12 | -7%[10 µM] | 0
COc1cccc(-c2nnc(NC(C)=O)o2)c1 | 4% | ? | -7 | ? | -25
COc1ccc(C(=O)CSc2nnc(CNc3nc(-c4ccccc4)cs3)n2C)cc1 | -7% | 20% | -71* | 18% | -70*
CC1=C(C(=O)Nc2ccccc2C(F)(F)F)C(c2sccc2C)NC(=S)N1 (configuration not stated) | -3% | 20µM* | -4 | -2% | 0
Cc1cc([N+](=O)[O-])nn1CC(=O)N/N=C/c1ccccc1O | 9% | 2.2µM* | -92* | 7.1µM* | ?
O=C(Nc1ccc(OC(F)F)cc1)Nc1cccc(C(F)(F)F)c1 | 8% | ? | 6 | 25µM* | -15
Oc1cc2c(cc1CN1CCc3ccccc3C1)OCO2 | 7% | -30% | -12 | 18% | -19
CCOc1ccc2nc(N/C(N)=N/C(=S)Nc3cccc(C)c3)nc(C)c2c1 | 8% | 1.6µM* | -9 | 3.5µM* | -13
Cc1ccc(S(=O)(=O)Nc2cc(C(C(=O)OC(C)C)C(=O)C(F)(F)F)c(O)c3ccccc23)c(C)c1 (configuration not stated) | -11% | -28% | -77* | ? | -21
CC(C)C(=O)Nc1ccc(-c2nc3ccccc3c(=O)o2)cc1 | -1% | 11µM* | -76* | ? | ?
CSCc1ccc(C(=O)NCC(c2cccs2)N2CCOCC2)cc1 (configuration not stated) | 0% | / | 8 | / | -5
O=C(CCc1ccccc1)NC(=S)Nc1cc(C(F)(F)F)ccc1N1CCOCC1 | 5% | 7.1µM* | -8 | ? | 8
O=C(c1cc(-c2ccc(F)cc2)on1)N1CCCC1 | ? | 14µM* | 12 | -60% | 4
Cn1c(Cl)c(/C=N/OC(=O)c2ccccc2Cl)c2ccccc21 | -4% | 0% | 8 | -8% | 2
COc1ccc(-c2cc(C(=O)Nc3cccc(O)c3)no2)cc1 | -3% | 1.4µM* | -6 | 3.2µM* | -4
Cc1ccccc1C(=O)N/N=C/c1ccc([N+](=O)[O-])s1 | -16% | 1.8µM* | 8 | 2µM* | 44
COc1ccc(CC(N)c2csc(Nc3ncccn3)n2)cc1 (configuration not stated) | / | / | -71* | / | -80*
C=C1CCN(C(Cc2ccccc2)C(=O)NCc2ccccc2)S(=O)(=O)c2ccccc21 (configuration not stated) | / | 7% | / | 21% | /
Cc1nc(NC(=O)c2ccccc2)sc1-c1csc(NCc2ccco2)n1 | ? | 20µM* | -12 | ? | -5
CCCCCOc1ccc(Br)cc1CSC(=N)N | -21% | -75% | 12 | 7.1µM* | /
